Eya2 inh: inhibitors of human Eya2 phosphatase activity | AID 488837 | recombinant Eya2, OMFP fluorescence dephosphorylation (OMFP is methylfluorescein phosphate) | Potency, µM (doses to about 76.9 µM), inactives show at the top dose activity, negative = inhibition, most hits filed as inhibitors | 330,000 compounds, 0.006% hits | O00167; active means well fitted curve in the direction sought with a large enough effect; inconclusive means small, poorly fitted or top-dose-only effect, or another doubt; inactive means no such curve, though single readings can be large; an effect the other way counts as inactive or inconclusive; further: potency means the concentration at half of the fitted maximal effect; on the % scale 0 is the no-effect control and ±100 the full control effect
Target sequence (O00167 whole entry, looked up): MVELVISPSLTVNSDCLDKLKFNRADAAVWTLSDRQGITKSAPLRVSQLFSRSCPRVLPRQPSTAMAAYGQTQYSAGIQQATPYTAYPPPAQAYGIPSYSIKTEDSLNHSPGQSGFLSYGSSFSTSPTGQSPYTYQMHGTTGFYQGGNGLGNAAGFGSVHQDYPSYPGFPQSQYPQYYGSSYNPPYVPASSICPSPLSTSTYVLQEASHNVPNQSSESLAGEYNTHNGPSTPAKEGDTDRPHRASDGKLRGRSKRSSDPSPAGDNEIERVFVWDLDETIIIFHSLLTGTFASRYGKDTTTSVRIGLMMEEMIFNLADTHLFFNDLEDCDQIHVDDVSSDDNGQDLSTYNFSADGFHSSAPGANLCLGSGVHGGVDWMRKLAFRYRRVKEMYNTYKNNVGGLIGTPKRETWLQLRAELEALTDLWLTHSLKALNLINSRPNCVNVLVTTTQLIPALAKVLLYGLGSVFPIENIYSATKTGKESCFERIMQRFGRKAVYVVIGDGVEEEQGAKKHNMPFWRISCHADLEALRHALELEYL
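Eya2 protein (added as 0.2 uM solution) was preincubated with compound for 10 min at ambient temperature in 50 mM HEPES pH 7.5, 50 mM NaCl, 5 uM MgCl2, 0.05% BSA, 1 mM DTT. OMFP (added at 50 uM) then reacted 10 min; fluorescence read at 485/525 nm.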
GRP78 ERSR act: inducers of ER stress response in human glioma cells; Potency, µM, for inactives: top-dose activation, hits mostly activators; 420,000 compounds, 0.02% hits; U87-MG GRP78 promoter luciferase reporter, 16 h; active means well fitted curve in the direction sought with a large enough effect; inconclusive means small, poorly fitted or top-dose-only effect, or another doubt; inactive means no such curve, though single readings can be large; an effect the other way counts as inactive or inconclusive; further: potency means the concentration at half of the fitted maximal effect; series mostly up to about 76 µM; % of control where 0% means no effect; nearly all actives have a fitted effect of over 35% in size
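Stably transfected U87-MG glioma cells carrying a GRP78-based luciferase sensor; 16 h compound incubation. Luminescence end-point read 10 min after Bright-Glo addition at room temperature.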
CtBP-E1A blk: CtBP/E1A binding inhibition; 340,000 compounds, 0.49% hits; AlphaScreen GST-E1A/His-CtBP binding, 1536-well; stronger effect = lower value; activity change, % (no concentration beside the values); further: on the % scale 0 is the no-effect control and ±100 the full control effect
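Homogeneous bead-based format: GST-tagged E1A captured on glutathione donor beads, His-tagged CtBP on nickel acceptor beads; compounds precede bead addition by 2 h at 37 °C.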
Six1-Eya2 blk: inhibitors of human Six1/Eya2 interaction; AlphaScreen GST-Six1/His-Eya2 binding, biochemical; stronger effect = lower value; 360,000 compounds, 0.56% hits; activity change, % (test concentration not listed); further: on the % scale 0 is the no-effect control and ±100 the full control effect
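AlphaScreen luminescence read after one hour at 37 °C in darkness. Pin-transferred compounds met GST-Six1 and His-Eya2 protein (5X stock 250 nM/500 nM) plus glutathione donor and Ni-chelate acceptor beads (5X, 50 ug/mL).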
* marks the source's active call; other numbers are inactive results; ? = inconclusive; / = no result given. This is a sample that favours compounds with a hit; in the whole collection about 0.58% have one here. Unless noted, no stated cut-off is given here; in the data, active means activity change below about -65%; inconclusive means mostly about -30% to -63%; inactive means weaker than that.

SMILES | Eya2 inh | GRP78 ERSR act | CtBP-E1A blk | Six1-Eya2 blk
CCOc1ccc(Br)cc1CNCCSc1nnnn1-c1ccccc1 | / | 32µM* | / | /
COC(=O)c1cc(CNC(=O)c2cnsn2)cc(NC(=O)c2ccccc2OC)c1 | / | 0% | / | /
Cc1cc(C)cc(OCC(=O)NNC(=O)c2ccccn2)c1 | 26% | -2% | / | -68*
S=c1[nH]nc(-c2ccccn2)n1/N=C/c1ccco1 | -4% | -1% | 0 | -74*
COc1ccc(C(=O)COC(=O)CN2CC(=O)Oc3ccccc32)cc1Br | 8% | -2% | -93* | -93*
CCc1ccc(S(=O)(=O)NCc2nc(N3CCCC3)c3cccc(C)c3n2)cc1 | / | -5% | / | /
Oc1ccc(C=NNC(=S)Nc2cccnc2)nc1 | / | -5% | -6 | -97*
Cc1cc(/C=N/n2c(COc3ccccc3C)nc3ccccc3c2=O)c(O)c([N+](=O)[O-])c1 | 8% | 5% | -73* | -68*
Cc1ccc(NC(=O)CSc2nnc3c(n2)[nH]c2ccccc23)cc1 | -12% | -2% | 3 | 5
CCOc1cc(Br)cc(/C=N/NC(=O)c2cccnc2)c1O | -11% | -1% | -92* | -67*
O=C(NCc1cc([N+](=O)[O-])ccc1O)c1cccc(NS(=O)(=O)c2ccccc2)c1 | 7% | -5% | -89* | -83*
COc1ccc(O)c(/C=N/NC(=O)c2cccc(N3CCCC3=O)c2)c1 | 0% | 2% | ? | ?
CCN(CC)c1ccc(/C=N/Nc2nc(C)cc(=O)[nH]2)c(O)c1 | 2% | -2% | -98* | -92*
COc1ccc(NC(=O)CSc2nnc(C)c(=O)n2N)cc1 | 0% | -2% | -1 | -1
Cc1nonc1C(=O)N/N=C/c1ccc(O)c(O)c1 | 4% | 35µM* | 3 | 1
Cc1cc(NC(=O)CSc2nnc(CNC(=O)c3ccc(C(C)(C)C)cc3)o2)no1 | -9% | -2% | ? | -76*
CC(C)(O)C#Cc1ccc(CN2CCc3nnc(CCNC(=O)c4ccco4)n3CC2)cc1 | / | -2% | / | /
Cc1cc2c(cc1C)/C(=N/NC(=O)c1ccccn1)CCC2 | 6% | -3% | -29 | -21
Cc1nnc(NC(=O)c2oc3ccccc3c2C)s1 | 0% | -1% | -1 | 2
COc1cc(OC)nc(NC(=O)NS(=O)(=O)c2ccccc2Cl)n1 | 10% | 0% | -1 | -1
S=C(Nc1ccccn1)c1ccccn1 | -5% | -6% | -89* | -92*
COC(=O)c1cccc(C(=O)NCc2nc(-c3cccc(NC(=O)c4ccoc4C)c3)oc2C)c1 | / | -2% | / | /
c1ccc(-c2ccncc2)nc1 | 8% | -3% | 7 | 0
COc1ccc(CCNc2ccc([N+](=O)[O-])cn2)cc1 | -12% | 0% | -29 | -5
COC(=O)C(C)Oc1cc(OC(C)C(=O)OC)c2c(C)c(Cl)c(=O)oc2c1 (centres undefined) | 3% | 40µM* | 5 | -3
SMILES | Eya2 inh | GRP78 ERSR act | CtBP-E1A blk | Six1-Eya2 blk
Cc1ccc(N=Nc2ccc3ccccc3c2O)cc1 | 9% | -10% | -1 | -88*
COc1ccc(Cl)c2c1[nH]c1nc(SCc3cccnc3)nnc12 | 2% | 3% | -10 | -2
O=[N+]([O-])c1ccc(NN=Cc2ccc(O)cc2O)nc1 | / | 3% | -74* | -69*
COc1ccccc1-c1coc2cc(OC(=O)/C=C/c3ccccc3)ccc2c1=O | 3% | -2% | -68* | -17
Cc1ccc2nc(-c3ccccn3)c(Nc3ccccc3C)n2c1 | -3% | -6% | -91* | ?
Oc1ccc(CNc2cccc(F)c2F)c2cccnc12 | -13% | / | / | /
COc1cc(/C=N/NC(=O)c2cc(-c3cccn3C)n[nH]2)cc(OC)c1OC | 3% | 1% | -75* | -67*
COC(=O)[C@@H]1CCCN1Cc1ccc2c(c1)CN(Cc1ccc(OC)c(C)c1)CCO2 | / | -1% | / | /
O=C(CSC1=NNC(c2ccccn2)S1)Nc1cccc(Cl)c1 (centres undefined) | -3% | 1% | -96* | -89*
Cc1ccc(C)n1Cc1ccc(C(=O)O)cc1 | -27% | -4% | 4 | -71*
O=C(C[C@H]1C/C=C\C[C@H](NC(=O)OCC2c3ccccc3-c3ccccc32)C(=O)O[C@H](c2ccccc2)CNC1=O)N[C@H](CO)Cc1ccccc1 | -5% | 28µM* | -28 | -12
C/C(=N\NC(=O)c1cc(O)cc(O)c1)c1ccc(NC(=O)Cc2ccccc2)cc1 | 4% | 2% | -89* | -89*
COc1ccccc1C(=O)Nc1cccc(N2CCC(NCc3cnn(-c4ccccc4)n3)CC2)c1 | / | -5% | / | /
CC(C)c1c(C(=O)N(C)CC2CCCN(C)C2)cnn1-c1nccc(-c2cccs2)n1 (centres undefined) | / | 1% | / | /
O=C(NCC1CCCO1)C(=O)N/N=C/c1ccc(O)c(Cl)c1 (centres undefined) | -21% | -3% | 1 | 3
O=C(N/N=C/C(Cl)=C/c1ccc([N+](=O)[O-])cc1)C(=O)Nc1ccccc1C(=O)O | -2% | -2% | -92* | -25
Cc1ccccc1Nc1nc(N)[nH]c(=O)c1N=O | / | 1% | -86* | ?
COc1cccc(/C=N/Nc2nc3ccccc3n3cnnc23)c1 | -14% | -1% | ? | ?
Cc1ccc(Nc2nc(-c3c(C)nc4ncccn34)cs2)cc1 | -9% | -7% | -90* | -75*
O=C(O)c1ccc(S(=O)(=O)/N=C2\C=C(Nc3ccccc3F)C(=O)c3ccccc32)cc1 | -15% | -12% | -76* | ?
COc1cccc(NC(=O)c2ccc(NC(=O)C3CC(=O)OC34CCCCC4)cc2)c1 (centres undefined) | 7% | -6% | -80* | ?
CCCCC(=O)NC(c1ccc(Cl)cc1)c1ccc2cccnc2c1O (centres undefined) | / | 0% | ? | ?
COc1cc(/C=C(/C#N)C(=O)Nc2ccccc2)ccc1OCc1ccc(C(=O)O)cc1 | 2% | 4% | / | 0
O=C(COc1ccc(F)cc1Cl)Nc1nc(-c2ccccn2)cs1 | 7% | / | / | /
CCCC(=O)NC(c1ccc(Cl)cc1)c1ccc2cccnc2c1O (centres undefined) | 8% | -8% | -77* | -70*
SMILES | Eya2 inh | GRP78 ERSR act | CtBP-E1A blk | Six1-Eya2 blk
O=C(NCc1ccncc1)c1cnn(-c2nccc(-c3cc4ccccc4o3)n2)c1C1CC1 | / | -4% | / | /
CC(C)(C)c1ccc(Cn2cnc3c(cnn3C(C)(C)C)c2=O)cc1 | / | -4% | / | /
CC(=O)N1CN(Cc2ccccn2)Cc2c1sc1c2CCCC1 | -15% | -1% | ? | -74*
O=C(Nc1ccccc1C(=O)Nc1ccccc1C(=O)O)c1ccccc1 | -1% | -4% | -67* | -81*
COc1ccc(N=Nc2cc(C)ccc2O)cc1 | 0% | -3% | ? | ?
CCCC(=O)NC(c1ccc2c(c1)OCO2)c1cc(Cl)c2cccnc2c1O (centres undefined) | -2% | -6% | -78* | -77*
CN1C(=O)c2cccc3c(S(=O)(=O)NCCc4ccccc4)ccc1c23 | 13% | -2% | -15 | -2
COC(=O)c1ccccc1-c1cc(C)cc2c1OC(CNC(=O)c1occc1C)C2 (centres undefined) | / | 4% | / | /
O=C(NC(=S)NNC(=O)c1cc2ccccc2cc1O)c1ccco1 | 8% | 8% | -94* | -91*

Source: PubChem
